Experimental data from PubChem BioAssay (NCI).
Values joined by “and” are separate entries in the source; they are usually repeats but may differ in a detail not shown here. Equal entries are not always repeated. The panel holds about 83,000 compounds, 20% with a hit somewhere; the sample as a whole holds those more often.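 Results are percent growth after 48 hours of single-concentration exposure. 100 means growth as in untreated cells, lower positive values show inhibition; negative values down to -100 show cell death.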 Active and inactive are the calls of the source.

test system: TK-10 renal; assay: NCI-60 one-dose screen, 48 h (100 = growth as untreated, 0 = no growth, -100 = all killed); settings: 10 µM unless noted
Protocol: Growth inhibition of the TK-10 human tumor cell line is measured as a screen for anti-cancer activity. Cells are grown in 96 well plates and exposed to the test compound for 48 hours. Compounds are tested at a single concentration, which is 10^-5 M for most compounds. The reported endpoint is percent growth (GI% or GIPRCNT), where numbers from 0 - 100% represent growth inhibition, and numbers from -100% - 0 represent cell death. For example, a value of 40 represents 60% growth inhibition. A value of 0 means no net growth occurred over the course of the experiment. A value of -40 indicates 40% of cells at the beginning of the experiment died by the end of the experiment. A value of -100 means all cells are dead at the end of the experiment.
NCI-60 Human Tumor Cell Lines Screen was performed using the standard one-dose NCI protocol, which is described in more detail at https://dtp.cancer.gov/discovery_development/nci-60/default.htm.
Compounds with GIPRCNT values below 10 were considered active. Activity score was based on GIPRCNT using the following formula: […]
Score is 0 for GIPRCNT values of 100 or above, 50 for GIPRCNT values of 0, and 100 for GIPRCNT values of -100.

SMILES	growth
O=[N+]([O-])c1ccc2cnn(CSP(=S)(c3ccccc3)c3ccccc3)c2c1	127% (inactive)
O=[N+]([O-])c1cccc([As]=[As]c2cccc([N+](=O)[O-])c2)c1 (stereo not given)	-98.4% (active)
CCOC(=O)C1C(c2ccccc2)C2(C#N)C(=N)OC1(C)C2(C#N)C#N (stereo not given)	-32.2% [100 µM] (active) and -95.8% [100 µM] (active)
O=C(Nc1ccc(S(=O)(=O)F)cc1)Oc1ccccc1	96.5% (inactive)
CC(=O)O[C@H]1CCC2(C)C(=CCC3C2CCC2(C)/C(=N/OC(=O)c4ccc(N(CCCl)CCCl)cc4)CCC32)C1 (stereo not given in full)	79.8% (inactive)
Cc1ccc(C(=O)C2CN(C)CCC2(O)c2ccc(C)cc2)cc1 (stereo not given)	108% (inactive)
CCN1CC2(CN(CC)C1=S)C(=O)NC(=O)NC2=O	98.5% (inactive)
C[CH2][Sn]([CH2]C)([CH2]C)[NH]S(=O)(=O)c1ccc(C)cc1	109% (inactive)
COc1ccc(/C=C\c2cc(OC)c(OC)c(OC)c2)cc1N/C=C\C(=O)c1c[nH]c2ccccc12	60.1% (inactive)
O=C(O)CC(Br)C(=O)CBr (stereo not given)	98.9% (inactive)
N#CCN1C(=O)C(CCC(N)=O)N=C(c2ccc(O)cc2)c2cc(Cl)ccc21 (stereo not given)	98.2% [30 µM] (inactive)
NC(=O)C(Cl)Cl	98.7% (inactive)
C[C@]12CC[C@H]3[C@@H](C[C@@H]4N=C(c5ccc(O)cc5)S[C@@]45C[C@H](O)CC[C@]35C)[C@@H]1CC[C@@H]2O	89.3% (inactive)
COC(C)(C)CCC[C@H](C)C/C=C/C(C)=C/C(=O)OC(C)C	96.5% (inactive)
Oc1ccccc1OB(Oc1ccccc1O)N(CCCl)CCCl	98.9% (inactive)
CC1=C(SCCC(=O)OCC(=O)NCCC[Te]c2ccccc2)C(=O)c2ccccc2C1=O	18.9% (inactive)
CC(=O)C1C(=O)N(C)C(=O)N(C)C1=O	109% (inactive)
O=C(O)c1[nH]c(=O)[nH]c(=O)c1F	78.6% (inactive)
O=C(NCc1ccc([N+](=O)[O-])cc1)Nc1ccc(S(=O)(=O)F)cc1	78.1% (inactive)
O=C(O)CCC1N=C(c2cccc(O)c2)c2ccccc2NC1=O (stereo not given)	96.4% [30 µM] (inactive)

SMILES	growth
COC(=O)C(=[N+]=[N-])C(=O)OC	92.5% (inactive)
CCCCN(CCCC)CC(O)c1ccccc1 (stereo not given)	115% (inactive)
O=C1C(Cc2ccccc2)N=C(c2cccc(O)c2)c2ccc(Cl)cc2N1CC1CC1 (stereo not given)	105% [30 µM] (inactive)
O=c1[nH]c2cc(Cl)ccc2n1C1CCN(CCCC(c2ccc(F)cc2)c2ccc(F)cc2)CC1	13.1% (inactive)
CC(=O)O[C@H]1CC[C@H]2[C@@H]3CC[C@H]4CC=C(C)C[C@]4(C)[C@H]3CC[C@]12C	108% (inactive)
O=C1NC(=O)C(=Cc2cn(Cc3ccccc3)c3ccccc23)C(=O)N1	28.8% (inactive)
CC1(C)N=C(N)N=C(N)N1c1ccc(OCCCCOc2ccc(S(=O)(=O)F)cc2)c(Cl)c1	11.3% (inactive)
CN1CC2CCC(C1)C2=O	93% (inactive)
COc1ccccc1N1CCN(CCc2c[nH]c3cc4c(cc23)OCO4)CC1	89.7% (inactive)
COc1cc(CNCCc2ccc(Cl)cc2)cc(OC)c1O	79.6% (inactive)
Cc1cc(C)nc(C)c1.[Cl][Hg][Cl]	108% (inactive)
O=C(CF)N(O)c1ccc(/C=C/c2ccccc2)cc1	67.4% (inactive)
C/C=C1\CN2CCC34c5ccccc5N(C)C35OCC4(C(=O)OC)C1CC25 (stereo not given)	80.6% [100 µM] (inactive) and 13.9% [100 µM] (inactive)
CN(Cc1cccnc1)N=O	91.6% (inactive)
CN1C(=O)NC(=O)C(N=Nc2ccc(Cl)cc2)C1=O (stereo not given)	101% (inactive)
O=S(=O)(Cl)c1ccccc1 (tested in a mixture with another compound)	105% (inactive)
c1ccc([As]=[As]c2ccccc2)cc1 (stereo not given)	-86% (active)
COC(=O)C1CC2c3ccccc3C1c1ccccc12 (stereo not given)	107% (inactive)
CC(C)CCC[C@@H](C)[C@H]1CC[C@H]2[C@@H]3CC=C4C[C@@H](OC(=O)Cc5ccc(N(CCCl)CCCl)cc5)CC[C@]4(C)[C@H]3CC[C@]12C	159% (inactive)
CCOc1cc(C=C(C#N)C#N)cc(Br)c1O	102% (inactive)
